About 370 (0.62%) of roughly 60,000 compounds were called active. The list comes from a sample in which actives are over-represented; it also holds similar structures and randomly drawn compounds. A number with no mark means an inactive call. Rule as the data show it: active = inhibition above about 17%; inactive = the rest.
What follows are compounds tested against Mitogen-activated protein kinase 10 (Homo sapiens) (UniProt P53779) (assay: JNK3 kinase activity inhibitors, primary screen, biochemical, human, purified enzyme (AID 746;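 also: 0% = DMSO and 100% = reference inhibitor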)). Details: HTS, at 8 µM, hits give high values.
Mitogen-activated protein kinase 10 (Homo sapiens), sequence (P53779 whole entry, looked up): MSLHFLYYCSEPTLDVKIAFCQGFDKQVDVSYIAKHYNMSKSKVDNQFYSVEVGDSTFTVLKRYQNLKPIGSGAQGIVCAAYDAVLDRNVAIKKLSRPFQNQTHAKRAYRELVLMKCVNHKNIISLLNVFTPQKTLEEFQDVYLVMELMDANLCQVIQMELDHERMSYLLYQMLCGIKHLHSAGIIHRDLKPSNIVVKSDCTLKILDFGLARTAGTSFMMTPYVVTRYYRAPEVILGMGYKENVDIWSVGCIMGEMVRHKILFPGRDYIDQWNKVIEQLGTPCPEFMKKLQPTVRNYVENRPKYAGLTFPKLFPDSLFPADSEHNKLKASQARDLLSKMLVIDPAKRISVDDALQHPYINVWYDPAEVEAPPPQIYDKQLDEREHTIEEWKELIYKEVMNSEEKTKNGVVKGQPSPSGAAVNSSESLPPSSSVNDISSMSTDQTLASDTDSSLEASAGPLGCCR

In order of rising inhibition:
1. CCc1ccc(-c2nnn(Cc3nc4ccccc4s3)n2)cc1  -6.35%
2. CCCCc1nc2ccccc2c(=O)n1NC(=O)c1c(O)c2cccc3c2n(c1=O)CC3  -6.2%
3. O=P(O)(CP(=O)(c1ccccc1)c1ccccc1)c1ccccc1  -5.23%
4. CCCc1cc(=O)[nH]c(SCC(=O)OCc2ccccc2)n1  -3.94%
5. O=P(c1cccs1)(c1cccs1)c1cccs1  -3.85%
6. N#Cc1c(/N=C/N2CCCC2)oc(-c2ccccc2)c1-c1ccccc1  -3.67%
7. Cn1c(=O)c2c(nc(SCCNS(=O)(=O)c3ccccc3)n2C)n(C)c1=O  -3.56%
8. Cc1ccccc1NC(=O)c1cnn(-c2ccccc2)c1NC(=O)c1ccco1  -3.45%
9. COc1ccc(NC(=O)c2c(SC)nsc2SC)cc1  -3.4%
10. Cc1c(C(=O)NCC2CCCO2)sc2nc(-c3ccccc3)cn12 (stereo unspecified)  -3.26%
11. O=C(CN1CCN(C(=O)c2cccc(F)c2)CC1)Nc1ccccc1F  -3.2%
12. COc1cc(Br)cc(/C=N/c2ncn[nH]2)c1O  -2.89%
13. O=C(Cn1[nH]c(=O)c2ccccc2c1=O)Nc1cccc(-c2nnc3n2CCCCC3)c1  -2.76%
14. Cc1ccc2nc3n(c(=O)c2c1)CCC3  -2.11%
15. CCOC(=O)CSc1nnc(NC(=O)c2cccc(S(=O)(=O)N3CCCCC3)c2)s1  -2.01%
16. CCn1cc(C(=O)N2CCN(C3CCCCC3)CC2)c2cc(OC)c(OC)cc2c1=O  -1.36%
17. O/N=C(\c1ccc2c(c1)OCCO2)C1CCCCC1  -1.18%
18. CCN(CC)S(=O)(=O)c1cccc(C(=O)NCC(=O)OCC(=O)NCc2ccccc2)c1  -1.17%
19. COc1ccc(C(=O)CSc2nccc(=O)[nH]2)cc1  -1.11%
20. CCOC(=O)c1ccccc1NC(=O)CC1Nc2ccccc2NC1=O (stereo unspecified)  -0.55%
21. Nc1nnc(C2CCCC2)s1  -0.19%
22. CC(C)n1c(SCC(=O)Nc2ccccc2N2CCCCC2)nc2c1c(=O)n(C)c(=O)n2C  0%
23. CCSC1(SCC)N=C(N)C2(C#N)C(c3ccccc3)NC(C)=CC12C#N (stereo unspecified)  0.03%
24. CCOC(=O)c1sc(N(Cc2ccccc2)C(=O)CN2C(=O)CN(C)C2=O)nc1C  0.36%
25. CCCC(=O)NC(C)C(c1cccs1)N1CCN(c2ccccc2)CC1 (stereo unspecified)  0.41%
26. Cc1c(CN2CCC(C)CC2)c(=O)n(-c2ccccc2)n1C  0.5%
27. CC(=O)Oc1ccc(C)cc1N1C(=O)c2ccc(C(=O)O)cc2C1=O  0.63%
28. Cc1ccc(C(=O)COc2cccc(NC(=O)c3ccco3)c2)cc1  0.83%
29. CC(=O)NC(C)(C)C1CC=C(C)/C(=N\O)C1 (stereo unspecified)  0.98%
30. Cc1ccccc1CSc1nnc(Cn2c(=O)sc3ccccc32)n1C  0.98%
31. Cc1nc2c(-c3ccc(F)cc3)c(C)nn2c(C)c1CCC(=O)N1CCN(c2ccccn2)CC1  1.08%
32. CCC(C)NC(=O)N[C@@H](CCSC)C(=O)O (stereo partly specified)  1.22%
33. COc1cccc(-c2nc3n(n2)C(c2ccccc2Cl)C(C(N)=O)=C(C)N3)c1 (stereo unspecified)  1.25%
34. CCOC(=O)CC1C(=O)NCCN1C(=O)COc1ccc(Br)cc1C (stereo unspecified)  1.6%
35. Clc1ccc(Cc2nnc(-c3cccs3)o2)cc1  2.19%
36. O=C(NCC12CC3CC(C1)CC(CNC(=O)N1CCCC1)(C3)C2)N1CCCC1  2.23%
37. O=C(Cn1cnc2c(cnn2-c2ccccc2)c1=O)NCc1ccccc1  3.12%
38. Cn1c(=O)[nH]c(=O)c2c1nc(CN1CCN(c3ccccc3F)CC1)n2CCc1ccccc1  3.94%
39. O=C(Nc1cccc2cccnc12)c1cccc(N2C(=O)CCC2=O)c1  4.05%
40. O=C(Nc1cc(C(F)(F)F)ccc1Cl)c1cc(C2CC2)on1  4.08%
41. O=C(CSCc1cccs1)N1CCCC1  5.67%
42. CCCc1[nH]nc2c1C(c1ccc(OC(=O)c3ccco3)cc1)C(C#N)=C(N)O2 (stereo unspecified)  6.15%
43. CCOC(=O)C1CCN(C(=O)COc2cc(C)c(Br)c(C)c2)CC1  6.51%
44. CCN(CC)S(=O)(=O)c1ccc2nc(CSc3nnnn3-c3ccc(O)cc3)[nH]c2c1  8.62%

`CCN(CC)S(=O)(=O)c1ccc2nc(COC(=O)c3n[nH]c4ccccc34)[nH]c2c1` was tested, and the inhibition was 95.8% (active).
In the case of `O=c1c2c(nc3n1CCCCC3)sc1c(O)cccc12`, the inhibition is reported as 19.3% (active).

Reference: PubChem BioAssay AID746 (The Scripps Research Institute Molecular Screening Center, 2007)
